# Assay results: ChEMBL document CHEMBL3988442, “University of Dundee, Small-Polar-MMV Screening Library” (2021)
# In all, about 69,000 compounds went through this assay and about 10 (0.01%) showed an effect of 50% or more. The sample as a whole holds a higher share of strong results than the screen did.
# Target: ClpP1P2 (Mycobacterium tuberculosis (strain ATCC 25618 / H37Rv)) (UniProt P9WPC5+P9WPC3)
# Test: in vitro assay to detect presence of AMC directly proportional to the activity of ClpP1P2. GHDDI collaboration.
# Format: functional
# Design: scale not given: direction of the effect not stated beside the values
# Details: 50 µM
row,Compound,Percent Effect [%]
1,Cc1ccc(CN2C[C@H]3CN(CC4CCN(C)CC4)C(=O)[C@H]3C2)s1,-7.79
2,O=C1CC[C@H]2[C@H](CCN2C(=O)C2CCOC2)N1Cc1ccncc1 (some centres undefined),0.241
3,Cc1nc(CN2C(=O)CC[C@@H]3[C@H]2CCN3C(=O)c2ccccn2)cs1,2.69
4,COc1ccc(CN2C[C@H]3C[C@H](C(=O)Nc4cccnc4)[C@@H](C2)O3)cc1,7.77
5,O=C(O)[C@@]12CN(c3cnccn3)C[C@@H]1CN(C1CCOCC1)C2,-12.3
6,C[C@@H]1C(=O)NC[C@H]2CN(CCc3ccccc3)C[C@H]21,11.1
7,Cc1nc(-c2ccc(CC(=O)N3CCN(C(=O)C(C)C)CC3)cc2)cs1,88.4
8,NCC1Cc2cc(Oc3cc(F)c(CN4CCCC4)c(F)c3)ccc2O1 (centres undefined),72.6
9,Cc1ccc2[nH]c(CO[C@H]3CN(C(=O)C4CC4)C[C@H]3F)nc2c1,-1.53
10,CN1C[C@@H](F)[C@@H](OCc2nc3ccc(C#N)cc3[nH]2)C1,-10.4
11,O=C(C1=CCCC1)N1C[C@@H]2COC[C@]2(COCC2CC2)C1,-3.2
12,Cc1ccnn1CCC(=O)N1CCCC[C@]2(C)NC(=O)CCC[C@H]12,2.82
13,CC(=O)N1CCC(N2CCN3C(=O)N(c4ccccc4)C[C@H]3C2)CC1,-1.27
14,c1cncc(COCC2CC[C@H]3[C@H]2OCCN3Cc2ccoc2)c1 (some centres undefined),3.35
15,CC(=O)N1[C@H](Cn2cncn2)C[C@@H]2CN(Cc3ccccn3)CC[C@@H]21,-7.75
16,CCS(=O)(=O)N1CC[C@@H]2[C@H](COCC3CC3)CN(C)C(=O)[C@@H]2CC1,-4.29
17,NS(=O)(=O)N1CCc2ccc(NC(=O)CC(F)(F)F)cc21,-1.98
18,COCCN1C[C@@H]2[C@@H](OC)CCN(S(=O)(=O)c3cccnc3)[C@@H]2C1,-10.6
19,O=C(NCc1ccccn1)[C@H]1COC[C@H]2CN(CC3CC3)C[C@H]21,7.53
20,Cc1nc(NCC2CC2)nc2c1COCC21CCN(C(=O)C(C)(C)C)C1 (centres undefined),97.5
21,CN(C[C@H]1CN2CC[C@H]1C[C@@H]2CNC(=O)c1ccco1)c1ccccc1,3.33
22,COCCNC(=O)[C@H]1C[C@@H]2CCN(c3ccncn3)C[C@H]2O1,-14.9
23,CN(C)C[C@]12COC[C@H]1CN(C(=O)Cc1ccc3c(c1)OCO3)C2,7.79
24,Cc1cnc(N2C[C@H]3CCCC(N(C)Cc4ccccn4)[C@H]3C2)nc1 (some centres undefined),6.27
25,O[C@@H]1C[C@@](CNCC2CCCC2)(COc2cccnc2)C[C@@H]1O,-0.271

row,Compound,Percent Effect [%]
1,COCCNC(=O)[C@H]1C[C@@H]2CCN(c3ncccn3)C[C@H]2O1,-14.4
2,CCCc1nc(N2CCCN3CCC[C@H]3C2)c2cnn(C)c2n1,7.09
3,Cc1noc(C)c1CN1C[C@H](OCC(=O)N(C)C)[C@H]2OCCC[C@H]21,-8.82
4,O=C1C[C@@H]2[C@H](CCN2Cc2ccco2)N1c1ccsc1,-3.07
5,O=C(NC[C@H]1C[C@@H]2CCN1C[C@@H]2CN1CCCCC1)c1ccco1,-12.3
6,COc1cc2c(cc1-c1nc3c(cnn3C(C)C(C)C)[nH]1)OCO2 (centres undefined),-3.85
7,CCc1ccc(CN2C[C@@H]3COC[C@H](NS(C)(=O)=O)[C@@H]3C2)o1,-9.73
8,COc1ccc(CN2C[C@@H](N(C)Cc3ccco3)[C@H]3OCCC[C@H]32)cc1,8.12
9,CN(C)C(=O)[C@H]1CC[C@@H]2[C@@H](CCN2Cc2ccccn2)O1,-3.56
10,COc1ncccc1CN1C[C@@H]2COC[C@]2(COCC2CC2)C1,-9.86
11,O=C(CCN1C[C@H]2CC[C@@H]1CN(c1ncccn1)C2)NCc1ccco1,-5.46
12,Cc1ccc(CN2C[C@@H]3CCN(Cc4ccncc4)C(=O)[C@H]3C2)s1,54
13,CN(C)C[C@H]1OC[C@@H]2CCN(S(=O)(=O)c3cccs3)C[C@@H]21,-1.92
14,Cc1nc(COC[C@@]23CCC[C@@H]2CN(Cc2cnn(C)c2)C3)cs1,2.95
15,CCN1CCO[C@@H]2CN(S(=O)(=O)c3cccs3)CC[C@@H]2C1,1.3
16,O=C(c1ncccn1)N1C[C@@H]2CC[C@H](Oc3cccc(F)c3)[C@@H]2C1,-9.72
17,COc1cc(CN2CCCCCC2c2cccs2)cc(OC)c1OC (centres undefined),1.65
18,O=C(NC1CCC1)[C@@H]1C[C@@H]2CCN(Cc3cccs3)C[C@@H]2O1,-6.23
19,CN(C)S(=O)(=O)N1CC[C@]2(O)CCN(Cc3cccc(C#N)c3)C[C@@H]2C1,-12.9
20,C[C@H]1C[C@H]2CN(C(=O)CCOc3ccccc3)CC[C@H]2O1,5.83
21,Cc1cc(CN2C[C@@H]3CCCO[C@@H]3[C@H](Nc3ccccn3)C2)no1,-4.49
22,N#Cc1cccc(CN2CC[C@@H]3[C@@H]2CC(=O)N3CCN2CCCC2)c1,-6.88
23,CN(C)C(=O)N1CC[C@H]2[C@H]1CCN2c1nncs1,-2.44
24,CNCCN1C(=O)CC[C@H]2CN(c3cnc4ccccc4n3)CC[C@H]21,-92.8
25,N#Cc1ccccc1CN1C[C@@H]2CC[C@H](C1)N(CC1CC1)C2=O,-3.85

row,Compound,Percent Effect [%]
1,Cc1nc(CN2CCO[C@@H]3CN(Cc4ccccn4)CC[C@@H]3C2)cs1,-1.41
2,CCN1CC[C@@]2(C(=O)N3CCOCC3)CCN(C(=O)CC(C)C)CC[C@@H]12,-11.5
3,Cc1ccc(C(=O)N2CC[C@@H]3[C@H]2CCC(=O)N3CCN(C)C)cn1,15.8
4,Cc1cc(CN2CCCC2)cc(Oc2ccc3c(c2)CC(CN)O3)c1 (centres undefined),-31.6
5,CN(C)CCN1CCO[C@H]2CN(Cc3cnn(C)c3)C[C@H]21,-9.41
6,Cc1nn(C)c(C)c1S(=O)(=O)N1C[C@@H]2C[C@@H](C)O[C@@H]2C1,-4.66
7,CCN(CC)Cc1cc(C(=O)N2CC[C@@]3(O)CCCC[C@H]3C2)c(C)o1,-7.09
8,COc1ncccc1C(=O)N1CC[C@H]2C[C@@H](c3ccncn3)O[C@@H]2C1,-7.36
9,C[C@H]1C[C@H]2CN(C(=O)CCc3ccccc3)CC[C@H]2O1,-7.99
10,Cn1cccc1C(=O)N1CC[C@H]2[C@H](CO[C@H]2CNS(C)(=O)=O)C1,5.31
11,Cc1nn(C)c(C)c1S(=O)(=O)N1CC[C@H]2O[C@@H](C)C[C@H]2C1,9.45
12,CC(C)=CCN1C[C@H]2CC[C@@H]1CN(CCC(=O)NCc1ccco1)C2,-17.3
13,CO[C@H]1CN(Cc2ccc(C)o2)[C@@H]2CCCO[C@H]12,-4
14,O=C(NC[C@]12COC[C@H]1CN(Cc1nccs1)C2)c1cscn1,2.68
15,CCC1=N[C@@]2(CC[C@@H]3CN(S(=O)(=O)CC)C[C@@H]32)C(=O)N1CC,-9.65
16,CCOCC1C[C@@H]2OCCN(C(=O)c3ccc[nH]3)[C@H]2C1 (some centres undefined),-16.1
17,CCN1C[C@H]2CCN(Cc3ccncc3)C(=O)[C@@H]2C1,-1.34
18,Cc1noc([C@@]23CCO[C@@H]2CCN(C(=O)c2c(C)noc2C)C3)n1,-20.2
19,Cc1ccc(CN2C[C@@H]3CCN(Cc4cccnc4)C(=O)[C@H]3C2)s1,13.6
20,O=C(CCC(F)(F)F)N1CCN(Cc2ccncc2)[C@@H]2CS(=O)(=O)C[C@@H]21,-11.9
21,CC(=O)N1CCC(c2cncc(N3CCC(O)C3)n2)CC1 (centres undefined),-28.1
22,O=C(CN1C[C@H]2CC[C@@H]1CN(Cc1ccccn1)C2)Nc1ccccc1,-28.1
23,Cc1nc2cc(C3CCN(Cc4cccc(F)c4F)C3)nn2c(O)c1C (centres undefined),4.6
24,NC(=O)c1cc2c(nc1N1C[C@H]3OC(=O)N(C4CCCC4)[C@H]3C1)CCC2,3.22
25,CN(C)C(=O)N1CCC[C@]2(C(=O)N(C)C)CN(c3ccccn3)C[C@@H]2C1,-16.1

row,Compound,Percent Effect [%]
1,Fc1cccnc1O[C@H]1CN(Cc2ccoc2)[C@@H]2CCCO[C@H]12,5.17
2,CC(=O)N1CC[C@H]2CC(=O)N(C3CCCCC3)CC[C@H]2C1,-8.93
3,CCC(=O)N1C[C@@H]2CCN(c3cnccn3)C[C@@H]2C1,27.9
4,CN(C)c1nccc(N2CCO[C@H]3CN(Cc4ccsc4)C[C@H]32)n1,-1.49
5,O=C(c1cccnc1)N1C[C@@H]2OCCN(CCN3CCCC3)[C@@H]2C1,4.78
6,Cc1cnc(N2C[C@@H]3[C@@H](C(=O)NC(C)C)CCS(=O)(=O)[C@@H]3C2)nc1,8.69
7,O=C(c1ccoc1)N1CC[C@@H]2O[C@@H](COCCN3CCCC3)CC[C@@H]21,8.08
8,CN(Cc1ccco1)[C@@H]1CN(Cc2cccnc2)C[C@@H]2CCCO[C@@H]21,6.33
9,O=C(Nc1ccccc1)[C@H]1CN2CC[C@H]1C[C@@H]2Cn1cc(CCO)nn1,-1.69
10,Cc1noc(C)c1CN1C[C@H]2CNC[C@H]2C1,3.63
11,Cc1cccc(CN2CC[C@H]3C[C@H](C)O[C@@H]3C2)n1,-3.13
12,CNC(=O)[C@H]1C[C@@H]2CN(C(=O)Nc3ccccc3)C[C@H]1O2,-3.31
13,Cc1ccoc1C(=O)N1C[C@@H](OCC2CCOCC2)[C@H]2OCCC[C@H]21,-0.469
14,Cn1cc(CN2CC[C@@H]3O[C@H](C(=O)N4CCOCC4)C[C@@H]32)cn1,-11.6
15,Cc1ccccc1CN1C[C@@H](C(=O)N2CCCCO2)C[C@H]2OCC[C@H]21,-6.2
16,Cc1ncsc1CN1C[C@@H](OCC(=O)N(C)C)[C@H]2OCCC[C@H]21,-2.89
17,Cc1noc([C@H]2CC[C@@H]3[C@@H](CCN3S(=O)(=O)C3CC3)O2)n1,16.5
18,Cc1cccnc1[C@]1(O)CC[C@H]2CN(Cc3cccc(Cl)c3Cl)C[C@H]21,0.575
19,CN(C)S(=O)(=O)N1C[C@@H](OCc2ccccn2)[C@H]2OCCC[C@H]21,14.2
20,O=S(=O)(NC[C@]12COC[C@H]1CN(c1ncc(F)cn1)C2)C1CC1,-0.384
21,COCC(=O)N1C[C@H](N(C)Cc2cncnc2)[C@H]2OCCC[C@H]21,3.58
22,CC1=CC[C@@H]2CN(C(=O)c3ccc(-c4nc[nH]n4)cc3)C[C@@H]2C1,-12.9
23,CC(C)N1CC[C@H]2[C@H](C[C@@H](Cn3cncn3)N2c2nccs2)C1,9.71
24,O=C1[C@H]2CN(CC3CCOCC3)C[C@H]2CN1Cc1cccc(F)c1,7.64
